About 83,000 compounds went through this panel and 20% of them were active in at least one assay; those are over-represented in the sample as a whole.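 For each line, cells grew in 96-well plates with the test compound present at a single concentration for 48 hours.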 Unmarked numbers belong to inactive results. Calls of active or inactive are those of the source. Rule for the calls: active = growth percent below 10; inactive = the rest.

Our source for the growth values is PubChem BioAssay (NCI).

In this assay the test system is A498 renal. The assay is described as follows: NCI-60 one-dose screen, 48 h (100 = growth as untreated, 0 = no growth, -100 = all killed). The following applies: 10 µM unless noted.
On to `Cn1nc(C(F)(F)F)cc1-c1cc(Cl)c(OCc2ccc(Cl)cc2)c(-c2ccc(Cl)c(C(F)(F)F)c2)c1O`, for which the growth is -41.9% (active). `CC(=O)O[C@H]1[C@H](CC#CC#CC[C@@H]2C[C@]3(C)[C@H]4CC=C5[C@H]6[C@@H](C)[C@H](C)CC[C@]6(C(=O)NCCN(CCN)CCN)CC[C@@]5(C)[C@]4(C)CC[C@H]3C(C)(C)[C@H]2OC(C)=O)C[C@]2(C)[C@H]3CC=C4[C@H]5[C@@H](C)[C@H](C)CC[C@]5(C(=O)NCCN(CCN)CCN)CC[C@@]4(C)[C@]3(C)CC[C@H]2C1(C)C`: the growth is 122%.

On to `CC(=O)c1ccc(Nc2nc(Cl)nc(Oc3c(Cl)cccc3Cl)n2)cc1`, for which the growth was 69.3%. For `Oc1[nH]c2ccccc2c1/C=c1/ccc2c(c1)N=C(c1ccc(C(F)(F)F)cc1)N=2`, the growth is 35%.

With `Brc1cccc(-n2ncc3c(Nc4ccc(-c5nnc(-c6ccccc6)o5)cc4)ncnc32)c1`, the growth is 109%. Regarding `CCNC(=S)N(Cc1ccccc1)Cc1ccccc1`, the growth was 116%. Take `COc1cccc(CC(C)=C(c2ccc(OCCCN(C)C)cc2)c2ccc(OCCCN(C)C)cc2)c1`: the growth is 18.6%. Turning to `N[C@@H](CO)C(=O)O`, the growth is 85.3%. In the case of `O=C(c1ccc(C(F)(F)F)c(Cl)c1)N(Cc1ccc(Cl)cc1)c1ccc(-c2cc(C(F)(F)F)[nH]n2)c(O)c1`, the growth was -21.4% (active). In the case of `c1ccc(C(Nc2ccccn2)(c2ccccc2)c2ccccc2)cc1`, the growth was 72%. Turning to `CC[C@H](Nc1nc(N)nc(N)c1Cl)c1nc2cccc(NCc3ccc(C(=O)NO)cc3)c2c(=O)n1-c1ccccc1`, the growth is -12.7% (active). With `N#Cc1nc(-c2ccc(Cl)cc2)cc(-c2ccc(Nc3nc(N4CCCCC4)nc(N4CCCCC4)n3)cc2)c1N`, the growth is 110%. Regarding `C#CC[C@@H]1C[C@]2(C)[C@H]3CC=C4[C@H]5[C@@H](C)[C@H](C)CC[C@]5(C(=O)NCCCCN)CC[C@@]4(C)[C@]3(C)CC[C@H]2C(C)(C)[C@H]1OC(C)=O`, the growth is 118%. The value for `Cn1nc(C(F)(F)F)cc1-c1c[nH]c(OCc2ccc(Cl)cc2)c(-c2ccc(Cl)c(C(F)(F)F)c2)c1=O` was -60.9% (active). `COc1ccc(NC(=O)c2ccc(C(F)(F)F)nc2Nc2ccc(Cl)cc2C)cc1Cl`: the growth was 11.5%.

Turning to `O=C(Cn1nncc1CN1C(=O)CSC1=O)Nc1ccc(F)cc1`, the growth is 76.4%.

Consider `COc1ccc(NC(=O)/C=C/c2ccc(Cl)c(Cl)c2)cn1`, for which the growth is 65.6%. As for `CCCCNCC(O)c1cc(-c2ccc(C(F)(F)F)cc2)nc(-c2ccc(C(F)(F)F)cc2)c1` (centres undefined), the growth was -68.1% (active). For the compound `CCCc1cc2c(cc1CN(Cc1cc3c(cc1CCC)OCO3)C(=N)OCC)OCO2`, the growth was 97.6%.

Turning to `CCCNC(=S)N/N=C(\C)c1ccccn1`, the growth was 30.8%. On to `C#CC[C@@H]1C[C@]2(C)[C@H]3CC[C@@H]4[C@H]5C(C(=C)C)CC[C@]5(C(=O)NCCCN5CCN(CCCN)CC5)CC[C@@]4(C)[C@]3(C)CC[C@H]2C(C)(C)[C@H]1OC(C)=O` (some centres undefined), for which the growth is 98.6%.

With `COc1cc2nccc(Oc3ccc(NC(=O)C4(C(=O)Nc5c(F)cc(F)cc5F)CC4)cc3)c2cc1Oc1ccc(N)cn1`, the growth was -6.52% (active).

Take `COc1ccc2[nH]c(C(=O)OCc3ccc4cccc(O)c4n3)cc2c1`: the growth is 36.5%. With `CCOCC(O)(c1ccc(Cl)cc1)c1ccc(Cl)cc1`, the growth is 112%. `Cc1cc(C)cc(NC(=O)Cn2nncc2CN2C(=O)CSC2=O)c1`: the growth was 118%. Consider `Cc1ccc(NC(=O)Cn2nncc2CN2C(=O)CSC2=O)cc1C`, for which the growth is 93.3%. For `COC(=O)/C=C/c1cc(OC(C)=O)c2c(c1)[C@@H](C(=O)OC)[C@H](c1ccc(OC(C)=O)c(OC(C)=O)c1)O2`, the growth is -14.3% (active). The value for `N=c1n(Cc2ccccc2)c(N)cc(=O)n1Cc1ccccc1` was 40.6%; that for `CC(C)[C@H](CN)NC[C@H](C)NS(=O)(=O)c1ccc(C(C)(C)C)cc1` was 107%. For `COc1ccc(/C(=C\c2ccc3c(c2)OCO3)C(=O)Nc2nc3ccccc3s2)cc1`, the growth is 99.9%. For `Cc1ccc(-c2cnc3sc4ccc(Cl)cc4n23)cc1`, the growth is 88.2%. With `COc1cc(C2Nc3ccccc3S2)cc(CN2CCOCC2)c1O` (centres undefined), the growth is 73.3%. Take `CC1=C(O)C(=O)C(c2c(C)cc(C)c(Br)c2C)=C(O)C1=O`: the growth was 64.1%. Regarding `CC(C)OC(=O)c1ccc([N+](=O)[O-])cc1`, the growth is 79.2%. The value for `COc1cc(CN2CCO[C@H](COc3cccc(F)c3)C2)ccc1Cl` was 30.6%; that for `COc1cc(NC(C)CCCN)c2ncccc2c1Oc1ccc(Cl)cc1` (centres undefined) was 71.1%; that for `OC(c1cc(-c2ccc(C(F)(F)F)cc2)nc(-c2ccc(C(F)(F)F)cc2)c1)C1CCCCN1` (centres undefined) was -80.5% (active).

Regarding `C=CCn1c(C)nc2cc(Nc3nc(Nc4ccc5nc(C)n(CC=C)c5c4)nc4ccccc34)ccc21`, the growth was 125%.

In the case of `Fc1ccc2c(CN3CCO[C@H](COc4cccc(Cl)c4)C3)c[nH]c2c1`, the growth was 53.9%.
